Screens (PubChem)
aSyn UTR act – Activators via SNCA 5'UTR binding, MLPCN; alpha-synuclein 5'UTR reporter, activators screen; activity score, % (tested at 7.5 µM), hits read low; hit rate 7.1% among 300,000; in the data active = activity score below about -60%
An asterisk follows results filed as active. A selection follows.

For CCc1cc2c(C)ccc(C)c2nc1SCC(=O)Nc1cc(C)on1 the results were aSyn UTR act 55.
`Cc1cc2nc(-c3ccc(SCc4ccc(C(=O)O)cc4)nc3)[nH]c2cc1C` gave aSyn UTR act -160*.
For CCOC(=O)c1cnc(-n2nc(C)cc2C)nc1NNc1ncc(-c2ccccc2)cn1 the results were aSyn UTR act 83.
`CSc1nc2ccc(NC(=O)c3ccco3)cc2s1` gave aSyn UTR act -134*.
CC(=O)Nc1ccc(SCCCC(=O)c2ccccc2)cc1 was read as aSyn UTR act -161*.
Screening O=C(NCCCc1ccccc1)c1ccc(F)cc1 returned aSyn UTR act -101*.
C/C(=N/NC(=O)c1ccco1)c1ccc(NC(=O)c2ccc(Br)o2)cc1 was read as aSyn UTR act -82*.
`Cc1ccc(NC(=O)Nc2ccc(F)cc2)nc1` gave aSyn UTR act -108*.
Screening O=C(NCc1ccccc1)c1noc2c1CCCCC2 returned aSyn UTR act -133*.
`O=C1C2C3C=CC(CO)(O3)C2C(=O)N1c1ccc(-c2ccccc2)cc1` (stereo not drawn) gave aSyn UTR act -85*.
`O=C1CSc2ccc(C(=O)NCCC3=CCCCC3)cc2N1` gave aSyn UTR act -104*.
Screening CN=c1scc(-c2cccs2)n1/N=C/c1ccccc1O returned aSyn UTR act 103.
`C[C@H]1COC2=C1C(=O)C(=O)c1c2ccc2c1CCCC2(C)C` gave aSyn UTR act 102.
Screening CCOC(=O)c1sc(N2C(=O)C(O)=C(C(=O)c3ccco3)C2c2cccc(Cl)c2)nc1C (stereo not drawn) returned aSyn UTR act -81*.
For C=CCNC(=S)N/N=C(\C)c1ccccn1 the results were aSyn UTR act 86.
For C=CCOc1c(Br)cc(/C=N/Nc2ccc(C(=O)O)cc2)cc1OCC the results were aSyn UTR act -123*.
Screening CSc1nc2sc3c(c2c(=O)n1C)CCC(C)C3 (stereo not drawn) returned aSyn UTR act -165*.
O=C(Oc1ccc2c(c1)OCO2)c1ccc(F)cc1Cl was read as aSyn UTR act -176*.
Screening O=C(Cc1cccs1)Nc1nnc(-c2ccccc2)s1 returned aSyn UTR act -211*.
COC(=O)c1cc(-c2ccc(OC)cc2)n[nH]1 was read as aSyn UTR act -103*.
CSc1nnc(-c2cc(-c3ccc(C)cc3)nc3ccccc23)o1 was read as aSyn UTR act 57.
Cc1cccc(-c2nnc(SCC(=O)N3CCOCC3)o2)c1 was read as aSyn UTR act -70*.
Screening Cc1ccc(NC(=O)NC(=O)N(c2ccccc2)S(C)(=O)=O)cc1 returned aSyn UTR act -93*.
For Cc1c(Cl)cccc1NC(=O)c1cccc(OC(F)F)c1 the results were aSyn UTR act -76*.
Screening COC(=O)c1ccc(/C=C2\Oc3ccccc3NC2=O)cc1 returned aSyn UTR act -110*.
Screening CC(C)(C)c1ccc(-c2nnc(N)s2)cc1 returned aSyn UTR act -65*.
Screening Cc1nc(C)c(-c2ccc(SCc3ccccc3C)nn2)s1 returned aSyn UTR act -97*.
`Cc1ccc(Cn2nnnc2CN2CCC(c3nc4ccc(Cl)cc4[nH]3)CC2)cc1` gave aSyn UTR act 78.
`CCN1CCN(CCCNC(=O)c2ccc(/C=C3/Oc4ccccc4N(Cc4cccc(C)c4)C3=O)cc2)CC1` gave aSyn UTR act 101.
C(#Cc1ccc2c(c1)COc1c3ccccc3nn1-2)c1ccccc1 was read as aSyn UTR act -208*.
c1cnc2nc(-c3ccc4c(c3)OCO4)cn2c1 was read as aSyn UTR act -93*.
For CC1CN(C(=O)Nc2ccc3snnc3c2)c2ccccc21 (stereo not drawn) the results were aSyn UTR act -67*.
`COc1ccccc1-c1ccc(NC2CCCCC2)nn1` gave aSyn UTR act -140*.
`Nc1cc(-c2ccc(Br)cc2)nn1Cc1ccccc1` gave aSyn UTR act -196*.
`O=C(Nc1ccc2nc3ccccc3nc2c1)c1ccccc1` gave aSyn UTR act -97*.
COc1ccc2c(c1)C(=NO)c1cc(OC)ccc1-2 was read as aSyn UTR act -83*.
For O=C(Cc1ccc(Cl)cc1)Nc1ccc(Br)cn1 the results were aSyn UTR act -66*.
`N#CC1=C2C=Cc3ccccc3N2CCCC1=O` gave aSyn UTR act -74*.
For COc1ccc(N=c2cc(-c3ccc(O)cc3)oc3ccccc23)cc1 the results were aSyn UTR act -62*.
CCCCCCn1c(SCCC)nc2c1c(=O)[nH]c(=O)n2C was read as aSyn UTR act 47.
For O=C(CSc1nnc(-c2ccc(F)cc2)o1)N1CCCCC1 the results were aSyn UTR act -88*.
For Cc1ccc2cc(/C=C/C(=O)c3ccco3)c(Cl)nc2c1 the results were aSyn UTR act -121*.
Screening CCc1ccc(S(=O)(=O)Nc2cc3c(cc2C)n(C)c(=O)n3C)cc1 returned aSyn UTR act -92*.
Cc1cccc2cc(C#N)c(SCC#N)nc12 was read as aSyn UTR act 85.
`O=C(Nc1nc(-c2cccs2)cs1)C1=COCCO1` gave aSyn UTR act -173*.
`CC1(C)CC(=O)C=C(NNC(=O)c2ccccc2O)C1` gave aSyn UTR act -93*.
`O=C1c2ccccc2C(=O)N1CCCOc1ccccc1` gave aSyn UTR act -62*.
Screening O=c1cnnc(N/N=C/c2ccccn2)[nH]1 returned aSyn UTR act 75.
`O=C(NCc1cc2ccccc2[nH]1)c1ccccc1F` gave aSyn UTR act -81*.
Cc1ccc2sc(NC(=O)C3CC3)nc2c1C was read as aSyn UTR act -73*.
CCN1CCCC1CNC(=O)c1ccc2c(c1)NC(=O)/C(=C\c1ccc(C)cc1)S2 (stereo not drawn) was read as aSyn UTR act 74.
`CCOc1ccc(/C(O)=C2/C(=O)C(=O)N(c3nc(C)c(C)s3)C2c2ccco2)cc1` (stereo not drawn) gave aSyn UTR act -85*.
`CCC1(c2ccc(F)cc2)NC(=O)N(CC(=O)Nc2ccc(-c3nc4ccc(C)cc4s3)cc2)C1=O` (stereo not drawn) gave aSyn UTR act -201*.
Oc1ccc(N=Nc2n[nH]c(-c3ccccc3)n2)cc1 was read as aSyn UTR act -85*.
Screening O=C(Cc1ccc(Cl)cc1)Nc1ccc(Br)cc1 returned aSyn UTR act -67*.
c1ccc(CSc2ccc(-c3ccccn3)nn2)nc1 was read as aSyn UTR act -62*.
For C/C(=N\Nc1nc(C(C)(C)C)cs1)c1ccc(O)cc1 the results were aSyn UTR act -107*.
For COc1ccccc1C(=O)NNC(=S)NC(=O)c1cc(OC)c(OC)c(OC)c1 the results were aSyn UTR act 73.
For C/C(N)=C(/C#N)C(=O)COC(=O)c1cccc2ccccc12 the results were aSyn UTR act -62*.
COC(=O)CCC(=O)Nc1nc(-c2ccccc2)cs1 was read as aSyn UTR act -65*.
CC(NC(=O)CCl)c1ccccc1Br (stereo not drawn) was read as aSyn UTR act -99*.
For Cc1nn(C)c(C)c1CNC(=O)Nc1ccc2c(c1)OCO2 the results were aSyn UTR act -72*.
`O=C(CCN1C(=O)/C(=C/c2ccc(F)cc2)SC1=S)NC1C=CS(=O)(=O)C1` (stereo not drawn) gave aSyn UTR act -73*.
Screening Nc1ccc(OCCc2ccccc2)cc1 returned aSyn UTR act -76*.
